# Experimental data published in PubChem BioAssay.
# The source made the active and inactive calls.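 The calls were made as follows, unless noted: active = inhibition of the reporter signal at or above 50%; inactive = inhibition below 50%.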
# Assays:
# [1] = inhibitors of TNFa-induced NFkB p65 translocation, primary screen, imaging, HUVEC, MLSMR starter and 10KST1 sets (AID 438;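 active = inhibition above 20% together with a positive visual image hit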;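 also: compound added about 3h40 before a 20 min TNFalpha stimulation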;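 as to inhibition: signal is the nuclear over cytoplasmic p65 intensity ratio per well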); details: HUVEC TNFa-induced p65 nuclear translocation; cell count: measured here: nuclei count (cytotoxicity indicator), at 2.08 µM; inhibition: at 2 µM, stronger effect = higher value, 0% TNFa-plus-vehicle, 100% no-TNFa wells
# [2] = inhibitors of mutant huntingtin aggregation, primary screen, imaging, exon1htt(103Q)mCFP cells, high-content imaging (AID 483;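 active = visual image review flags a hit and inhibition of aggregation exceeds 20%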;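 also: compound exposure lasted 3 days before fixation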;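 as to nuclei count: percent of the per-plate median nuclei count of sample wells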); details: exon1htt(103Q)mCFP cell line, aggregate imaging, at 2 µM; inhibition of aggregation: stronger effect = higher value; nuclei count: measured here: cell count, toxicity
# [3] = inhibitors of E-selectin induction by TNFa, primary screen, imaging, HUVEC, immunofluorescence, MLSMR starter and 10KST1 sets (AID 487;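 active = visually confirmed hit in the image check and inhibition above 20%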;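 as to inhibition: signal is fraction of cell area covered by stained E-selectin grains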;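 as to nuclei count: 100% = median nuclei count of all wells on the same plate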); details: HUVEC TNFalpha-induced E-selectin immunofluorescence imaging, at 2 µM; inhibition: stronger effect = higher value; nuclei count: measured here: cell number, toxicity
# [4] = biological target: Voltage-gated potassium channel subunit beta-2 (Rattus norvegicus) (UniProt P62483); assay: KvBeta enzyme negative modulators, primary screen, biochemical, NADPH fluorescence (AID 622;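 active = fluorescence slope higher than the sample average by over 3 SD, cut at about -0.22 in these data, passing the limit was not always enough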;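 also: slope of raw intensity against log time taken from 70 to 1610 s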); details: recombinant KvBeta, 4-cyanobenzaldehyde reduction, at 10 µM, stronger effect = higher value
# [5] = biological target: Voltage-gated potassium channel subunit beta-2 (Rattus norvegicus) (UniProt P62483); assay: KvBeta positive modulators, primary screen, biochemical, NADPH fluorescence (AID 623;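 active = NADPH fluorescence slope more negative than the mean of all samples by about 3 SD, 99.7% confidence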;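 also: fluorescence intensity change per second fitted from 20 to 320 s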); details: Recombinant KvBeta, NADPH fluorescence decrease slope, 10 min; at 10 µM; stronger effect = lower value
# [6] = biological target: Alpha-2C adrenergic receptor (Homo sapiens) (UniProt P18825); assay: modulators of alpha2C/GIRK thallium flux, primary screen, cell-based, HEK293 alpha2C/GIRK1/2 (AID 624;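 active = fluorescence slope after compound addition differing from the mean of all screened samples at 99.7% confidence, in either direction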;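 also: slope of fluorescence ratio to pre-addition baseline per second over 15 to 24 s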); details: thallium flux BTC fluorescence, at 10 µM, actives lie on both sides
# [7] = inhibitors of Sendai virus-induced IRF3 signaling, primary screen, TLR/RLR signaling modifier project, cell-based, Sendai virus stimulus, luciferase, 10K MLSCN set (AID 602276;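 active = inhibition at or above 50% at 10 µM; inactive = inhibition below 50%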;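 also: firefly luciferase from ISG56 promoter only with Renilla not read in this screen; 0% = Sendai virus plus DMSO and 100% = medium plus DMSO without virus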); details: HEK293 RL24 IRF3 luciferase reporter, at 10 µM, stronger effect = higher value
# [8] = inhibitors of poly I:C-induced TLR3 signaling, primary screen, cell-based, poly I:C stimulus, luciferase, 10K MLSCN set (AID 602277); details: HEK293-TLR3 RL24 IRF3 luciferase reporter, at 10 µM, stronger effect = higher value
# Sequence of Voltage-gated potassium channel subunit beta-2 (Rattus norvegicus) (P62483 whole entry, looked up): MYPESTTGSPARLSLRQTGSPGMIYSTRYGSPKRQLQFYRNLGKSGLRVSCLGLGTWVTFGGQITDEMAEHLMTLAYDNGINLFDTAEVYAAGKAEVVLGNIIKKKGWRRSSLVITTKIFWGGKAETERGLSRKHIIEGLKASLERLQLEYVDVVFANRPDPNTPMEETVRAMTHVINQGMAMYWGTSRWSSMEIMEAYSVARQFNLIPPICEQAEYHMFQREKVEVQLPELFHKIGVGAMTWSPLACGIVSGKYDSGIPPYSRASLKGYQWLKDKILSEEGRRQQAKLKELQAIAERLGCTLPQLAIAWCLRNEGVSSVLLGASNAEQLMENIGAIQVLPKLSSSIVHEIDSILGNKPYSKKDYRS
# Sequence of Alpha-2C adrenergic receptor (Homo sapiens) (P18825 whole entry, looked up): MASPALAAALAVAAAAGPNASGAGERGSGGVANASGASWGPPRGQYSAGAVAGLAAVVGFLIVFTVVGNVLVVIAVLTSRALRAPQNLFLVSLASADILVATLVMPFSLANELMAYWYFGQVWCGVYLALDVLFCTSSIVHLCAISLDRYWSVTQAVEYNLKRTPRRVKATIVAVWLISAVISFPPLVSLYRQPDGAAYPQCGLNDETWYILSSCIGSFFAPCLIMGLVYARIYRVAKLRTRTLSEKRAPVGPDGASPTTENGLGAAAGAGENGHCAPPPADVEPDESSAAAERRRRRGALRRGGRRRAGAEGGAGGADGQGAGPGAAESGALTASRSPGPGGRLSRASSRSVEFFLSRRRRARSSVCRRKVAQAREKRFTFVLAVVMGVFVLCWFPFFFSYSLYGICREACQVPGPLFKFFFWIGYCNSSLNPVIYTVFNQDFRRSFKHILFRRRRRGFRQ
SMILES,cell count [1],inhibition [1],inhibition of aggregation [2],nuclei count [2] [%],inhibition [3],nuclei count [3] [%],fluorescence slope [4],NADPH fluorescence slope [5],slope [6],inhibition [7],inhibition [8]
COc1cc(S(=O)(=O)N(C)C)ccc1F,333,-4.5% (inactive),5.9% (inactive),87.4,-114% (inactive),116,-0.413 (inactive),-5e-05 (inactive),0.00561 (inactive),17.1% (inactive),9.1% (inactive)
CC1=CCC(C(C)(C)NC(=O)c2ccccc2)C/C1=N\O (stereo not drawn),313,2% (inactive),-4.5% (inactive),89.1,-6.2% (inactive),120,-0.624 (inactive),-1.5e-05 (inactive),0.00574 (inactive),17.1% (inactive),20.6% (inactive)
O=C(NCc1cccs1)C1CC(=O)N(C2CCCC2)C1 (stereo not drawn),376,-14.4% (inactive),-18.1% (inactive),97.2,-121% (inactive),172,-0.56 (inactive),4.8e-05 (inactive),0.00628 (inactive),-9.61% (inactive),-21.8% (inactive)
O=S(=O)(Nc1nc2ccccc2nc1NCc1ccco1)c1cccs1,448,-6.2% (inactive),-18.2% (inactive),105,-73.9% (inactive),120,-0.298 (inactive),-6.8e-05 (inactive),0.00495 (inactive),14.7% (inactive),14.6% (inactive)
Cc1cc(C)n(-c2nc3c(c(=O)n(Cc4ccc(Cl)c(Cl)c4)c(=O)n3C)n2C)n1,404,-1.4% (inactive),1.2% (inactive),105,-8.9% (inactive),115,-0.6 (inactive),-1.8e-05 (inactive),0.00595 (inactive),4.56% (inactive),21.6% (inactive)
Cc1ccc(-c2ccc(SCC(=O)Nc3nonc3C)nn2)cc1,413,2.2% (inactive),-2% (inactive),103,-24.8% (inactive),108,-0.283 (inactive),-5.6e-05 (inactive),0.00591 (inactive),9.6% (inactive),15.8% (inactive)
Cc1csc(NC(=O)CSc2nnc(Cc3cccn3C)n2-c2ccc(F)cc2)n1,688,-3.4% (inactive),12.8% (inactive),74,-48.6% (inactive),105,-0.57 (inactive),2e-05 (inactive),0.00588 (inactive),-11.3% (inactive),8.94% (inactive)
Cc1ccc(C)c(S(=O)(=O)C(C#N)c2nc3ccccc3nc2N2CC(C)OC(C)C2)c1 (stereo not drawn),358,-4.1% (inactive),-3.8% (inactive),103,-84.3% (inactive),125,-0.494 (inactive),-1.6e-06 (inactive),0.00382 (inactive),32.7% (inactive),2.87% (inactive)
O=C(Oc1cc2oc(=O)c3c(c2cc1Cl)CCCC3)c1ccco1,532,-14.1% (inactive),-4.9% (inactive),101,-50.1% (inactive),148,-0.14 (inactive),-2.3e-05 (inactive),0.00588 (inactive),4.58% (inactive),7.41% (inactive)
COc1ccc(CCNc2oc(COc3ccc(F)cc3)nc2C#N)cc1,407,-9.8% (inactive),8.7% (inactive),88.8,17% (inactive),74.8,-0.608 (inactive),-3.3e-06 (inactive),0.00681 (inactive),15.6% (inactive),23.5% (inactive)
COc1cccc(CNC(=O)Cn2c(=O)oc3ccccc32)c1OC,603,-4% (inactive),2.6% (inactive),59.7,-16.3% (inactive),88.3,-0.53 (inactive),-3.1e-05 (inactive),0.00743 (inactive),11.8% (inactive),31% (inactive)
CC1CCN(S(=O)(=O)c2cn(CC(=O)N3CCN(C)CC3)c(=O)c3ccccc23)CC1,278,-8.5% (inactive),-2.7% (inactive),91.6,-28.3% (inactive),121,-0.604 (inactive),5.5e-06 (inactive),0.00569 (inactive),0.28% (inactive),17.6% (inactive)
N#CC1=C(N)N(c2ccc(Oc3ccccc3)cc2)C(=O)C1,546,-3.8% (inactive),-0.2% (inactive),119,-5.8% (inactive),128,-0.481 (inactive),-5.5e-05 (inactive),0.00638 (inactive),5.59% (inactive),-5.96% (inactive)
CC(=O)N1CCN=C1SCc1ccc(Br)cc1,442,14.5% (inactive),15.2% (inactive),95.1,39.5% (inactive),98.6,-0.632 (inactive),-9.6e-06 (inactive),0.00733 (inactive),-0.301% (inactive),22.3% (inactive)
CC1Cc2ccccc2N1S(=O)(=O)c1ccc2c(c1)n(C)c(=O)c(=O)n2C (stereo not drawn),339,6.6% (inactive),-25.5% (inactive),96.4,-21.1% (inactive),111,-0.43 (inactive),6.1e-06 (inactive),0.00562 (inactive),19.2% (inactive),17.1% (inactive)
COc1cccc(-c2cc(C(=O)N3CCCCCC3)no2)c1,519,-11.6% (inactive),-8.6% (inactive),82.4,-44.3% (inactive),116,-0.522 (inactive),-3.5e-05 (inactive),0.00692 (inactive),-24.6% (inactive),-141% (inactive)
CN(C)C(=O)c1ccc(COc2ccccc2Br)o1,730,-11% (inactive),27.2% (inactive),71.4,-26.4% (inactive),104,-0.606 (inactive),-2.2e-05 (inactive),0.0062 (inactive),-40.1% (inactive),-62.5% (inactive)
COCc1nnc(NC(=O)CCCOc2ccccc2)s1,732,2.1% (inactive),-7.8% (inactive),92,-11.3% (inactive),103,-0.42 (inactive),9.1e-06 (inactive),0.00536 (inactive),1.61% (inactive),9.03% (inactive)
O=C(NCCN1CCOCC1)NC1(C(F)(F)F)Oc2ccc(Cl)cc2O1 (stereo not drawn),457,16.3% (inactive),11% (inactive),96.4,-51.7% (inactive),118,-0.467 (inactive),-5.6e-05 (inactive),0.00481 (inactive),24.6% (inactive),37.9% (inactive)
CC(=O)c1ccccc1Oc1nc(CN2CCOCC2)nc2scc(-c3cccs3)c12,330,-5.7% (inactive),13.6% (inactive),99.2,-50.4% (inactive),109,-0.478 (inactive),-1.8e-05 (inactive),0.00384 (inactive),7.86% (inactive),37.7% (inactive)
CCOC(=O)c1c(C)oc2c1c(C(c1ccncc1)N1CCOCC1)c(O)c1ccccc12 (stereo not drawn),827,-7.9% (inactive),-6.4% (inactive),101,-21.1% (inactive),107,-0.594 (inactive),2.5e-05 (inactive),0.00459 (inactive),-6.32% (inactive),-31.2% (inactive)
c1ccc(Cn2nnnc2CN2CCN(c3ncccn3)CC2)cc1,717,-8.1% (inactive),-12.8% (inactive),114,-11.1% (inactive),130,-0.585 (inactive),-4.5e-05 (inactive),0.0043 (inactive),11.4% (inactive),20.1% (inactive)
CCOC(=O)c1ccc(NC(=O)CSc2n[nH]c(-c3ccncc3)n2)cc1,590,-1.9% (inactive),7.2% (inactive),99.9,-26.4% (inactive),110,-0.592 (inactive),-3.8e-05 (inactive),0.00612 (inactive),-5.95% (inactive),-15.4% (inactive)
Cc1ccc(-n2nnnc2SCC(=O)Nc2c(C)n(C)n(-c3ccccc3)c2=O)cc1,637,-1.1% (inactive),4.2% (inactive),91.4,-18.7% (inactive),106,-0.583 (inactive),-1.3e-05 (inactive),0.00453 (inactive),-6.61% (inactive),-12.3% (inactive)
COc1ccc(OC)c(-c2cc(C(=O)NCc3cccs3)no2)c1,248,1.3% (inactive),29.5% (inactive),101,-23.8% (inactive),124,-0.487 (inactive),-5.5e-06 (inactive),0.00616 (inactive),3.16% (inactive),32% (inactive)
O=C(NCc1ccco1)c1cnc2n(c1=O)CCS2,188,4.4% (inactive),5.7% (inactive),66.8,7.8% (inactive),93.2,-0.419 (inactive),-1.2e-05 (inactive),0.00633 (inactive),10% (inactive),2.98% (inactive)
Cc1[nH]nc2c1C(c1ccc(F)cc1)C1=C(CC(C)(C)CC1=O)N2 (stereo not drawn),561,-30.6% (inactive),4.4% (inactive),98.7,-52.8% (inactive),102,-0.451 (inactive),-8.1e-06 (inactive),0.00591 (inactive),10.5% (inactive),32.3% (inactive)
O=C(CCC(=O)c1cccs1)NCc1ccccc1,462,-0.2% (inactive),-5.4% (inactive),111,-24.2% (inactive),132,-0.622 (inactive),-5.1e-06 (inactive),0.0103 (inactive),-1.41% (inactive),1.97% (inactive)
